Only some compounds are listed: those with a hit (about 4.1% of all), similar ones and a draw of the others.
tim23-1 inh – inhibits growth of tim23-1 mutant yeast; 330,000 tested, 1.3% active; AID 463212; S. cerevisiae tim23-1 growth, BacTiter-Glo luminescence, 24 h; inhibition, % at 20 µM;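 active means growth inhibition of the mutant yeast at or above 50%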;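 further: temperature-sensitive mutant grown at 25 °C; plate controls were DMSO-treated mutant yeast for no effect and medium wells lacking yeast for full effect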
NALP1 yeast inh – NALP1 inhibition. AID 2071. 280,000 tested, 0.61% active. S. cerevisiae NALP1/ASC/caspase-1 growth, X-gal OD620, 72 h. inhibition, % at 10 µM; in the data active means inhibition mostly above about 24%, no sharp cut-off; inactive means mostly below about 32%
tim10-1 inh – growth inhibitors of tim10-1 mutant yeast; S. cerevisiae tim10-1 ts strain growth, BacTiter-Glo, 24 h; AID 463190; 330,000 tested, 2.2% active; inhibition, % at 20 µM;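 active means inhibition of at least 40%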;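 further: mutant grown at 25 °C; 0% = DMSO wells with yeast and 100% = wells holding no yeast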
NLRP3 yeast inh – blocks the NALP3 inflammasome reconstituted in yeast; Yeast reconstituted NLRP3/ASC/caspase-1, beta-gal luminescence, 24 h; 330,000 tested, 0.39% active; inhibition, % at 10 µM;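 active means inhibition of 50% or more; inactive means inhibition below 50%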;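 further: plate controls were induced DMSO wells for no effect and uninduced yeast grown without galactose for full effect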
TIM10 inh – growth inhibitors of TIM10 yeast strain. S. cerevisiae TIM10 strain growth, BacTiter-Glo luminescence, 24 h. inhibition, % at 10 µM. 330,000 tested, 1.4% active;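 active means inhibition of 40% or more at the single tested concentration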;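 further: wild-type TIM10 isogenic control strain grown at permissive 25 °C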
tim10-1 confirm – confirmation of tim10-1 mutant yeast growth inhibitors; S. cerevisiae tim10-1 ts strain growth, BacTiter-Glo, 24 h; shares compounds with tim10-1 inh; inhibition, % at 20 µM; 7,400 tested, 56% active;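 active means inhibition of yeast growth at or above a set limit in either of two repeat tests at 20 µM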;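 further: tim10-1 mutant grown at permissive 25 °C to find synthetic lethal compounds; 0% = DMSO yeast wells and 100% = medium wells without yeast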
Starred values were filed as active, the others as inactive; · = not tested or not shown.

SMILES | tim23-1 inh | NALP1 yeast inh | tim10-1 inh | NLRP3 yeast inh | TIM10 inh | tim10-1 confirm
COc1cc(C(=O)O)nc(OC)n1 | -12.7 | 2.7 | 0.2 | 29.9 | 9.2 | ·
O=C1NC(=O)/C(=C\c2ccccc2Oc2ccc(F)c(F)c2)S1 | 28.4 | -9.4 | 44.9* | -83.0 | 19.2 | 32.4*
COCCC(=O)NC12CC3CC(CC(C3)C1)C2 | 3.9 | 11.9 | 0.7 | 5.0 | -1.1 | ·
CC(C)Nc1nc(Cl)nc(NCCOc2ccccc2)n1 | -12.0 | 34.2 | 40.1* | 17.7 | 8.1 | 22.6
Oc1c(CN2CCCC(C(F)(F)F)C2)cc(Cl)c2ccccc12 (stereo not given) | 34.3 | 21.8 | 42.0* | 12.5 | 25.3 | 29.6
c1ccc(-c2nnc3ccc(N4CCC5(CC4)OCCO5)nn23)cc1 | 26.6 | -2.8 | 43.1* | 3.0 | 17.2 | 22.6
COc1ccc(C(=O)Nc2ccccc2N2CCOCC2)cc1Br | 16.0 | · | 40.3* | 27.5 | -8.7 | 12.5
O=C(NCc1ccc(Cl)cc1)c1cc(=O)[nH]c2ccccc12 | -11.5 | 13.7 | -1.9 | -15.9 | 2.8 | ·
CCCCCCN1C=C/C(=C\C=C(C#N)C#N)c2ccccc21 | 47.0 | 3.7 | 49.4* | 13.9 | 36.7 | 22.9
CC(=O)c1c(-c2ccc(Cl)cc2)c2ccccc2[nH]c1=O | -11.7 | 12.9 | 1.8 | 23.8 | 16.6 | ·
Nc1cc(Cl)ccc1Oc1ccc2ccccc2c1 | 28.3 | -2.0 | 60.6* | 17.9 | 9.0 | 57.0*
CCOP(=O)(NC12CC3CC(CC(C3)C1)C2)NC12CC3CC(CC(C3)C1)C2 | 24.8 | 3.4 | 40.3* | 14.7 | 25.5 | 28.5
COc1ccc(OC)c(Nc2nc(NCCC(C)C)nc(N)c2[N+](=O)[O-])c1 | 26.6 | -7.9 | 23.5 | 20.6 | 32.1 | ·
CCC(C)/C(C)=N/NC(=O)c1cn(-c2ccccc2)nc1-c1ccccc1 (stereo not given) | 38.0 | 18.3 | 14.9 | 1.6 | 13.7 | ·
Cc1ccc(C(=O)COC(=O)[C@@H](NC(=O)c2ccco2)C(C)C)s1 | 18.7 | · | 9.5 | -10.4 | 0.4 | ·
CCOc1ccc(C(=O)CC(Sc2ccc(C)cc2)C(=O)O)cc1 (stereo not given) | 26.0 | -6.7 | 20.4 | 11.2 | 8.9 | ·
Cc1ccc(C(=O)N2CCN(c3ccc(C(F)(F)F)cn3)CC2)c(C)c1 | 48.6 | 31.8 | 43.8* | 9.0 | 20.3 | 30.1
COc1cc(C(=O)NC(=S)Nc2ccc(Cl)cn2)cc(OC)c1OC | -5.0 | 1.3 | 41.7* | 24.6 | 12.0 | 16.8
[O-][n+]1cccc2c(Br)cc(Br)c(O)c21 | 40.3 | -11.8 | 49.0* | 28.1 | 39.8 | 22.7
COc1cccc(OC)c1C(=O)NNS(=O)(=O)c1ccc2ccccc2c1 | -6.0 | -7.8 | -8.2 | -3.5 | -2.3 | ·
O=C(Nc1ccc(Br)cc1Br)c1cccc2c1C(=O)N(C1CCCCC1)C2 | 33.1 | 0.8 | 41.8* | 8.8 | 2.1 | 9.1
COc1cc(=O)[nH]c(SCC(=O)Nc2nc3c(s2)CCCC3)n1 | -2.5 | 7.2 | -18.7 | 9.6 | 2.7 | ·
CCOC(=O)c1ccc(NC(=O)c2sc3nc4n(c(=O)c3c2C)CCC4)cc1 | 24.7 | 11.7 | 47.9* | 10.2 | 13.2 | 28.0
CC(=O)Nc1nc2c(C)c(Cl)ccc2s1 | 3.4 | · | -5.4 | 7.0 | -8.1 | ·
CC(=O)Nc1ccc(NS(=O)(=O)c2cc(-c3cnc(C4CC4)o3)ccc2C)cc1 | -0.9 | -12.0 | 1.2 | -4.5 | 0.8 | ·
SMILES | tim23-1 inh | NALP1 yeast inh | tim10-1 inh | NLRP3 yeast inh | TIM10 inh | tim10-1 confirm
Clc1ccc(C2CC(c3cccs3)n3ncnc3N2)c(Cl)c1 (stereo not given) | 45.2 | 4.6 | 40.5* | -0.5 | 34.4 | 25.4
CCCC1CCC(C(=O)Nn2c(C)nc3ccccc3c2=O)CC1 (stereo not given) | 28.6 | 0.8 | 46.9* | 14.3 | 8.7 | -8.2
CCOC(=O)NC(c1ccc(C(C)C)cc1)C(Cl)(Cl)Cl (stereo not given) | 5.8 | 32.6 | -39.3 | 3.5 | -59.3 | ·
NC(=O)COC(=O)CCSc1ccc(Cl)cc1 | 30.9 | 9.7 | 7.5 | 5.7 | -13.0 | ·
Cc1ccc(C(=O)Nc2cc(C(C)C)c(O)c(C(C)C)c2)cc1 | -7.2 | 35.3 | -55.9 | 25.9 | -38.0 | ·
FC(F)(F)c1cc(-c2ccco2)nc(NCc2ccccc2)n1 | 21.5 | 7.0 | 10.1 | 12.5 | -6.4 | ·
CCCCCn1c(CNC(=O)c2cccs2)nc2ccccc21 | 32.6 | -5.5 | 36.9 | 17.6 | 32.2 | ·
CCOc1ccc(S(=O)(=O)N2CCCC(C(=O)Nc3cccc(C)c3)C2)cc1 (stereo not given) | 14.0 | 5.4 | 2.4 | 1.6 | 25.5 | ·
Cn1c(SC2=CS(=O)(=O)c3ccccc32)nc2ccccc21 | 33.0 | 5.2 | 43.5* | 26.8 | 29.9 | 30.0
CCc1ccc(/C=C/C(=O)c2c(C)cc(C)[nH]c2=O)cc1 | 32.9 | · | 44.5* | 16.1 | 16.3 | 37.7*
CC12C(=O)N(c3ccc(OC(=O)c4ccco4)cc3)C(=O)C1C1c3ccccc3C2c2ccccc21 (stereo not given) | 3.1 | 19.1 | 3.6 | -5.2 | -5.2 | ·
COc1ccc(Oc2ccc(/C=C/C(=O)c3cccc(OC)c3)cc2[N+](=O)[O-])cc1 | 33.1 | 32.2 | 30.1 | 9.3 | 22.9 | ·
N#CCc1ccc(Oc2ncc(C(F)(F)F)cc2Cl)cc1 | 38.8 | -7.6 | 47.5* | -9.1 | 30.7 | 27.9
CCOC(=O)C(=O)C1=C(N2CCOCC2)/C(=C\c2cccc([N+](=O)[O-])c2)CC1 | 47.2 | 14.2 | 40.9* | -0.6 | 21.7 | 25.3
COc1cc(/C=N/O)ccc1Oc1ccc([N+](=O)[O-])cc1[N+](=O)[O-] | 35.3 | 5.4 | 43.6* | 1.4 | 25.4 | 38.4*
CC(=O)c1cc(NC(=O)c2ccc(Cl)cc2)c(=O)oc1/C=C/N(C)C | 14.3 | 37.9 | 45.8* | 25.2 | 27.9 | 27.6
CC1(c2ccc(OC(F)F)cc2)NC(=O)N(CC(=O)Nc2ccc(OC(F)F)cc2)C1=O (stereo not given) | 4.1 | -11.3 | -8.9 | 0.5 | 9.7 | ·
COc1ccc(Nc2ncnc3c2cnn3Cc2ccccc2)cc1 | 38.3 | -17.0 | 46.3* | 10.7 | 28.9 | 34.0*
CCn1c(=O)c(C(=O)Nn2c(C)nc3ccccc3c2=O)c(O)c2ccccc21 | 30.9 | 38.8 | 42.7* | 21.8 | -19.6 | -2.5
COc1ccc2nc(NC(=O)C3CCCN3S(=O)(=O)c3ccc(C)cc3)sc2c1 (stereo not given) | 33.3 | 4.8 | 12.4 | 24.9 | -12.1 | ·
CCN(CC)C(=O)c1c(-c2ccccc2)oc2ccc(OC)cc12 | 43.6 | 28.9 | 41.1* | -5.6 | 24.0 | 21.1
COc1ccc(Sc2cnn(-c3ccccc3)c(=O)c2Cl)cc1 | 45.3 | 5.6 | 47.8* | 14.9 | 28.1 | 45.5*
Clc1ccc(Cl)c(OCCCCN2CCCCC2)c1 | 0.1 | 4.2 | -55.1 | 34.1 | -54.8 | ·
